From PubChem
A selection: hits, their analogues and other compounds. The true share with any hit is near 5.1%.
HEK293 cAMP ctrl = parental HEK293 cAMP activation (counter-screen); parental HEK293 CNG cAMP sensor, membrane potential fluorescence; Potency, µM (top dose mostly 57.1 µM), inactives show top-dose activation, most hits filed as activators; actives 2.5% (n = 73,000); AID 938; note: % of control where 0% means no effect; nearly all actives have a fitted effect of over 55% in size
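Parental HEK 293 cells stably expressing a modified CNG channel (no TSHR) report cAMP rise as membrane depolarization. Membrane potential dye with 100 uM RO 20-1724 was loaded for 60 min at room temperature, then compound added for 30 min; fluorescence read at 590 nm.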
Pol III holo inh = blocks replication by bacterial DNA polymerase III holoenzyme; reconstituted DNA polymerase III holoenzyme replication, biochemical; Potency, µM (titrated, usually from 57.1 µM), for the others: top-dose activity change, negative = inhibition; actives 0.25% (n = 71,000); AID 603; note: % is set by controls: 0 for no effect and ±100 for the full control effect
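Reconstituted *E. coli* holoenzyme (0.35 nM Pol III, 1 nM beta, 154 nM SSB, 2 nM primase) was preincubated with compound for 15 min at RT. Synthesis on 1.4 nM ssM13Gori ran 35 min, then was stopped with PicoGreen/EDTA and read as dsDNA fluorescence.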
Hsp90 Hop PPI = changes Hsp90-Hop TPR2A binding signal, up or down. AlphaScreen TPR2A-His6 binding biotin-Hsp90 C-terminal peptide. Potency, µM (top dose mostly 57 µM), for inactives: at the top dose activity change, negative = inhibition. actives 0.44% (n = 71,000); active = well fitted curve in either direction with a large enough effect; inconclusive = small, poorly fitted or top-dose-only effect, or another doubt; note: % is set by controls: 0 for no effect and ±100 for the full control effect
Tau filament bind = binders of human tau filaments; AID 596; recombinant tau filaments, thioflavin S fluorescence, 15 h; filaments grown with octadecylsulfate alongside compound; actives 2% (n = 71,000); Potency, µM (series often up to 57.1 µM), for inactives: at the top dose activity change, negative = inhibition;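 note: % is set by controls: 0 for no effect and ±100 for the full control effect; actives lower thioflavin S fluorescence by blocking filaments or displacing dye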
Target sequence (P10636 whole entry, looked up): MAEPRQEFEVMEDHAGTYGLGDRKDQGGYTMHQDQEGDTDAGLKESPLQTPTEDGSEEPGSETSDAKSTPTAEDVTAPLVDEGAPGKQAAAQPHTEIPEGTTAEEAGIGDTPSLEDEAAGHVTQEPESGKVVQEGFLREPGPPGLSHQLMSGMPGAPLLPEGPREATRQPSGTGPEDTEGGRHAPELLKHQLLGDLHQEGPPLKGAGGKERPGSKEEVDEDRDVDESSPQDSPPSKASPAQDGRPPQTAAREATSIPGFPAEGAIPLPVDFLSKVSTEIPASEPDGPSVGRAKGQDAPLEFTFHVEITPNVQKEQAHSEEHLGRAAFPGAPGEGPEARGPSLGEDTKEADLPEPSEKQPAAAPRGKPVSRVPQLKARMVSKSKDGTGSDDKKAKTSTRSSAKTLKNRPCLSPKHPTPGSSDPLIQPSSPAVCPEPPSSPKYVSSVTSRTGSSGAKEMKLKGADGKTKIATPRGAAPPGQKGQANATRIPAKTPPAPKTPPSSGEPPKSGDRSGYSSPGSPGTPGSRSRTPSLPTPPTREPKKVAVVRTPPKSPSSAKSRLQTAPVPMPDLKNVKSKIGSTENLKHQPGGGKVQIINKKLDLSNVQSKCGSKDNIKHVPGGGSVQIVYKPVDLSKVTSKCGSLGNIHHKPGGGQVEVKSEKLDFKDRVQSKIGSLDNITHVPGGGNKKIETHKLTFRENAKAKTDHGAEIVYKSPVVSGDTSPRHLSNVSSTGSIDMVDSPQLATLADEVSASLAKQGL
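Thioflavine S fluorescence (ex 450, em 510 nm) reports filaments formed from 1 uM human tau plus 30 uM ODS over 15 h at 37 C (10 mM HEPES pH 7.4, 100 mM NaCl, 5 mM DTT); compounds displacing dye or blocking filaments lower signal.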
TSHR agonist = activates the human thyroid stimulating hormone receptor; P16473; HEK293-CNG-TSHR cells (CNG channel as cAMP sensor), membrane potential dye, cAMP; Potency, µM (series often up to 57.1 µM), for the others: top-dose activation, most hits filed as activators; actives 0.48% (n = 73,000); active = well fitted activation curve with a large enough effect in the main read-out, with a control signal flat, not every such curve was filed as active; inconclusive = small, poorly fitted or top-dose-only effect, or a change in a side signal; inactive = no such curve, though single readings can be large or run the other way; % of control where 0% means no effect;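 note: the control signal comes from parental cells without the receptor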
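HEK 293 cells stably expressing TSHR and a cAMP-gated CNG channel; parental CNG-only cells as counterscreen. Cells preloaded 60 min with membrane potential dye plus 100 uM RO 20-1724, then compound 30 min; fluorescence read at 590 nm.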
An asterisk follows results filed as active; i = inactive; u = inconclusive; x = no result given; ! = repeats disagree; [ ] = another dose, or the depositor's remark. Unless noted, calls come from the whole dose curve; as a rule, active = well fitted curve in the direction sought with a large enough effect; inconclusive = small, poorly fitted or top-dose-only effect, or another doubt; inactive = no such curve, though single readings can be large; an effect the other way counts as inactive or inconclusive. Potency is the fitted concentration of half-maximal effect.

SMILES	HEK293 cAMP ctrl	Pol III holo inh	Hsp90 Hop PPI	Tau filament bind	TSHR agonist
CC(C)(C)NS(=O)(=O)c1ccc(OCC(=O)Nc2ccc3c(c2)OCCO3)cc1	0%	-3%	-3%	-6%	-1%
CN(Cc1cccs1)c1ncnc2sccc12	16µM*	-3%	8%	4%	u
C=CCOC(=O)C(C#N)c1nc2ccccc2nc1N1CCN(Cc2ccccc2)CC1 (stereo not drawn)	-64%	0%	-14%	1.6µM*	u
CC1CCCCN1CCCNC(=O)c1ccc(Cc2nc3ccccc3[nH]2)cc1 (stereo not drawn)	-21%	x	x	x	-4%
Cc1cccc(S(=O)(=O)C(C#N)c2nc3ccccc3nc2N2CCOCC2)c1 (stereo not drawn)	-14%	-8%	0%	50%	6%
COc1ccccc1-n1cnnc1SCC(=O)c1cc(C)n(Cc2cccs2)c1C	32µM*	2%	-6%	136%	u
COc1ccc2c(C)cc(SCC#N)nc2c1	32µM*	-6%	1%	39%	u
COc1cccc(-c2nc(Cc3ccc(OC)c(OC)c3)no2)c1	25µM*	4%	13%	13%	u
Cc1csc(SCC(=O)Nc2cccc3nsnc23)n1	20µM*	-1%	17%	-20%	u
COc1ccccc1C(=O)Nc1ccc(N2CCN(S(C)(=O)=O)CC2)cc1	3%	-12%	-1%	0%	-8%
CCOC(=O)C1CCCN(C(=O)c2cnn3c(C(F)(F)F)cc(-c4ccccc4)nc23)C1 (stereo not drawn)	u	-5%	u	13µM*	u
c1ccc(-n2nnnc2SCc2cccc3nsnc23)cc1	20µM*	-1%	16%	35%	u
Cc1noc(C)c1CSc1nc2[nH]ncc2c(=O)n1-c1ccccc1	14%	-2%	-3%	-5%	x
CCCCOc1ccc(-c2nnn(C(C)C(=O)OCC)n2)cc1 (stereo not drawn)	12%	-4%	u	-11%	1%
COc1ccccc1CCn1c(=O)c(-c2cccc(Cl)c2)nc2cncnc21	u	16%	-1%	13µM*	u
COc1cccc(NC(=O)c2oc3ccccc3c2NC(=O)c2ccc3c(c2)OCO3)c1	16%	-2%	9%	47%	x
CCCCC(=O)NC1(C(F)(F)F)C(=O)N(Cc2ccco2)C(C)=C1C(=O)OC (stereo not drawn)	3%	-9%	-6%	8%	16µM*
COc1cccc(Nc2ncc3nc(C)c(=O)n(CCc4ccccc4)c3n2)c1	u	10%	-3%	5%	u
CCOC(=O)N1CCN(c2nc(SC)nc3sc4c(c23)CC(C)(C)OC4)CC1	1%	-7%	-9%	16µM*	17%
O=c1cc(CSc2ccc(Cl)cc2)nc2nc[nH]n12	10µM*	-2%	2%	1%	u
Clc1ccccc1-c1cncnc1NCc1cccs1	u	-4%	-6%	-10%	u
Cc1ccc(-c2cc(-c3ccccc3Cl)c(C#N)c(N)n2)o1	16%	-4%	-8%	13µM*	18%
c1ccc2c(c1)Cn1c-2nc2ccccc21	16µM*	-6%	1%	10%	u
COc1cc(C(=O)Oc2ccccc2N)cc(OC)c1OC	-1%[11.4 µM]	-7%[11.4 µM]	-6%[11 µM]	-18%[11.4 µM]	3.2µM*
COCCn1c(C)cc(C(=O)CSc2nnc3ccccn23)c1C	11%	-6%	-6%	-1%	-3%
COc1ccc(Oc2cn[nH]c2-c2ccc(O)cc2O)cc1	2µM*	2%	-11%	-9%	u
COc1ccc2oc(=O)c(C(=O)N3CCN(C45CC6CC(CC(C6)C4)C5)CC3)cc2c1	-1%	2%	-3%	160%	3%
O=C(Cc1cccs1)NCc1cccs1	6%	-2%	0%	-7%	-2%
